ChEMBL document CHEMBL1961873, “Compounds: GSK PKIS; Assays: Nanosyn kinase panel” (2012)

System: T1, Receptor-type tyrosine-protein kinase FLT3 (Homo sapiens), P36888 [D835Y]
T1 sequence (whole entry): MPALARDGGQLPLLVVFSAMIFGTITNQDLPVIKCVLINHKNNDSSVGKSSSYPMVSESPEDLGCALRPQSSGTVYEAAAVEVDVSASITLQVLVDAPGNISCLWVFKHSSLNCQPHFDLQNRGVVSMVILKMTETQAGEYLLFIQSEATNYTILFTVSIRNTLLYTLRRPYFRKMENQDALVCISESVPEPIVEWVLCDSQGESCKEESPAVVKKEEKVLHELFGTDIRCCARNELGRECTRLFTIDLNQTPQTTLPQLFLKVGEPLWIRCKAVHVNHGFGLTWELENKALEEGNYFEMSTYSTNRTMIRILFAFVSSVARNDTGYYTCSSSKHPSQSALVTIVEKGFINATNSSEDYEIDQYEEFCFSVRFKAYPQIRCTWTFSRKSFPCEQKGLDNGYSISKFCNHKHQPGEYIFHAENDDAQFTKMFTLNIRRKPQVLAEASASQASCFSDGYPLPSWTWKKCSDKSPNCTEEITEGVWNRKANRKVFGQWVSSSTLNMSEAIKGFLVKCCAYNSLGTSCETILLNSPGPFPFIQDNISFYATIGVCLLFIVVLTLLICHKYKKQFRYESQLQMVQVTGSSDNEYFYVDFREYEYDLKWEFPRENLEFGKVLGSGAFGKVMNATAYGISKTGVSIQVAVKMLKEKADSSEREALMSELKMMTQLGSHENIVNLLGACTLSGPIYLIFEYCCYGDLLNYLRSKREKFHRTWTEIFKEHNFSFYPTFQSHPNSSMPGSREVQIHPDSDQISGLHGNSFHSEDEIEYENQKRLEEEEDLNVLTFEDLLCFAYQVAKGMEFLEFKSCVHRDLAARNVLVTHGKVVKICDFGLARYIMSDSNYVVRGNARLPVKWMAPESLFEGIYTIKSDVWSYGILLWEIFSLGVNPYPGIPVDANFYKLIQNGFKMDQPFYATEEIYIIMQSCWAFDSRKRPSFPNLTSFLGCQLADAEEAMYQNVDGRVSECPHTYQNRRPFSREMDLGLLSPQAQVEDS
Details: at 0.1 µM

Structure (SMILES)	inhibition [%]
Fc1ccc(-c2nn3ccccc3c2-c2ccncc2)cc1	-0.98
NS(=O)(=O)c1ccc(N/N=C2\C(=O)Nc3ccc4ncccc4c32)cc1	35.1
CCc1nn2ncccc2c1-c1ccnc(NC2CC2)n1	-7.04
O=C(Nc1n[nH]c2cc(-c3ccc(F)cc3)ccc12)C1CC1	-0.06
CCCN1CCC(c2ccc(Nc3nc(Nc4cc(F)ccc4C(N)=O)c4cc[nH]c4n3)c(OC)c2)CC1	6.01
CCCN(CCS(C)(=O)=O)Cc1ccc(-c2ccc3ncnc(Nc4ccc(OCc5cccc(F)c5)c(Cl)c4)c3c2)o1	1.48
CCn1cc(-c2ccnc3[nH]ccc23)c(-c2cccc(NC(=O)Nc3ccc(OCc4ccccc4)cc3)c2)n1	-9.12
CC(C)COC(=O)c1ccc2c(c1)/C(=C/Nc1ccc(S(N)(=O)=O)cc1)C(=O)N2	58.7
NS(=O)(=O)c1ccc(Nc2ncc(-c3ccccc3)o2)cc1	8.41
Cc1ccc(O)cc1Nc1ccnc2cc(-c3ccccn3)ccc12	1.48
COc1cc2ncn(-c3cc(OCc4ccccc4C(F)(F)F)c(C(=O)N(C)C)s3)c2cc1OC	-1.94
COc1ccc(-c2nn3ncccc3c2-c2ccnc(Nc3ccc4c(c3)OCCO4)n2)cc1	-7.3
COc1cccc(-n2ncc3c(N/N=C/c4ccc(F)cc4)ncnc32)c1	0.24
COc1cc(Nc2nccc(Nc3ccc4c(C)n[nH]c4c3)n2)cc(OC)c1OC	52.4
COc1ccc(-c2cc3c(N)ncnc3o2)cc1	-4.44
Nc1ncc(-c2cccc(S(N)(=O)=O)c2)c2scc(-c3ccc(F)c(Cl)c3)c12	-3.2

Structure (SMILES)	inhibition [%]
COC(=O)c1sc(-n2cnc3cc(OC)c(OC)cc32)cc1OCc1ccccc1C(F)(F)F	-4.92
Clc1ccc(-c2nn3ncccc3c2-c2ccnc(Nc3ccccc3)n2)cc1	-2.63
CC(=O)NCc1cccc(C#Cc2cncnc2Nc2ccc(OCc3cccc(F)c3)c(Cl)c2)c1	-0.58
COc1cc2c(cc1Nc1nc(Nc3ccsc3C(N)=O)c3cc[nH]c3n1)N(C(=O)CN(C)C)CCC2(C)C	0.35
Cc1cccc(Nc2ncc(-c3ccccc3)o2)c1	-4.74
CCn1c(-c2nonc2N)nc2cnc(Oc3cccc(NC(=O)c4ccc(N(C)C)cc4)c3)cc21	-1.65
COc1ccc(-c2oc3ncnc(N)c3c2-c2ccc(NC(=O)Nc3cc(C(F)(F)F)ccc3F)cc2)cc1	12.7
COc1cc(/C=N/Nc2ncnc3[nH]ncc23)ccc1O	3.54
Fc1cccc(COc2ccc(Nc3ncnc4sc(-c5ccco5)cc34)cc2Cl)c1	-8.41
CN1CCC(n2cnc(-c3ccc(F)cc3)c2-c2ccnc(Nc3ccccc3)n2)CC1	-1.9
CNC(=O)c1cccc(C#Cc2cncnc2Nc2ccc(OCc3cccc(F)c3)c(Cl)c2)c1	1.13
FC(F)(F)c1cccc(-c2nn3ncccc3c2-c2ccnc(Nc3ccc4c(c3)OCCO4)n2)c1	-3.8
CN(C)CCOc1ccc(-c2nc(-c3ccncc3)c(-c3ccc4c(c3)CC/C4=N\O)[nH]2)cc1	1.65
Cc1cccc2c1NC(=O)/C2=N\Nc1ccc(S(N)(=O)=O)cc1	3.4
COc1cccc(-c2c[nH]c3c(N/N=C/c4ccncc4)ncnc23)c1	16.4
COc1ccc(-c2cc(-c3c[nH]nc3-c3ccccn3)ccn2)cc1	1.47

Target: Non-receptor tyrosine-protein kinase TYK2 (Homo sapiens) (UniProt P29597);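 also: values are mean percent inhibition of TYK2 kinase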
Details: at 1 µM

Chain of Non-receptor tyrosine-protein kinase TYK2 (Homo sapiens) (P29597 whole entry): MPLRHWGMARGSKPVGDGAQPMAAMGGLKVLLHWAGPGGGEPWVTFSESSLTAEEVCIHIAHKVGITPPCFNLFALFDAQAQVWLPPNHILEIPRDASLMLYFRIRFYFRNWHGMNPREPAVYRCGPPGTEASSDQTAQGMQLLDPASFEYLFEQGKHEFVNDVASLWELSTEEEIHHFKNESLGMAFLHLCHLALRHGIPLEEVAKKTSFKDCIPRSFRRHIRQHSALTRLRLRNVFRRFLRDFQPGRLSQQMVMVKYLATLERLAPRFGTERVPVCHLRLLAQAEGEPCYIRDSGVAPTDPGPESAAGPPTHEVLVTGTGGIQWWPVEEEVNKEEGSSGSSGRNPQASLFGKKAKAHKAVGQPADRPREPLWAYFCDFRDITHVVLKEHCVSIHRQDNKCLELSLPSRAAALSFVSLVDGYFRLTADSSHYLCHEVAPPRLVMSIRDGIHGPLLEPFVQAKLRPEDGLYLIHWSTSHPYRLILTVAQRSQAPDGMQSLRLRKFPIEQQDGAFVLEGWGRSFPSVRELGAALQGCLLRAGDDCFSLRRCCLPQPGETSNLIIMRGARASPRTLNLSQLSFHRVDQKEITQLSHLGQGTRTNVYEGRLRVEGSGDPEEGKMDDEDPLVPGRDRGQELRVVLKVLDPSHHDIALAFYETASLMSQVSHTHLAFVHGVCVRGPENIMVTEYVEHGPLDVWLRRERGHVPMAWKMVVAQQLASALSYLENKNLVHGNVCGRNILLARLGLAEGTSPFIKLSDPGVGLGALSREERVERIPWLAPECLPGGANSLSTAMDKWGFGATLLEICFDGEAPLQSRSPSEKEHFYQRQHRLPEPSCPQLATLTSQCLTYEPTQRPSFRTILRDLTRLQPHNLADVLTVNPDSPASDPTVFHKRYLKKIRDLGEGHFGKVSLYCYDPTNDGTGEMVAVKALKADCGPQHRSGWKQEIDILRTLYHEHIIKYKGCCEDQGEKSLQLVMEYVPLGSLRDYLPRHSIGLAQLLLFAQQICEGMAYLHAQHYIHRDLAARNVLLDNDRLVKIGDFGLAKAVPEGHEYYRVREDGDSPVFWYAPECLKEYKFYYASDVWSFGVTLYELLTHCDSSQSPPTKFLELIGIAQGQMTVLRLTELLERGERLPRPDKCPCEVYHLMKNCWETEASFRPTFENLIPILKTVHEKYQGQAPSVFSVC

Structure (SMILES)	inhibition [%]
Fc1ccc(-c2nn3ccccc3c2-c2ccncc2)cc1	-0.08
NS(=O)(=O)c1ccc(N/N=C2\C(=O)Nc3ccc4ncccc4c32)cc1	33.5
CCc1nn2ncccc2c1-c1ccnc(NC2CC2)n1	2.1
O=C(Nc1n[nH]c2cc(-c3ccc(F)cc3)ccc12)C1CC1	-3.58
CCCN1CCC(c2ccc(Nc3nc(Nc4cc(F)ccc4C(N)=O)c4cc[nH]c4n3)c(OC)c2)CC1	-2.78
CCCN(CCS(C)(=O)=O)Cc1ccc(-c2ccc3ncnc(Nc4ccc(OCc5cccc(F)c5)c(Cl)c4)c3c2)o1	-0.78
CCn1cc(-c2ccnc3[nH]ccc23)c(-c2cccc(NC(=O)Nc3ccc(OCc4ccccc4)cc3)c2)n1	0.52
CC(C)COC(=O)c1ccc2c(c1)/C(=C/Nc1ccc(S(N)(=O)=O)cc1)C(=O)N2	4.42
NS(=O)(=O)c1ccc(Nc2ncc(-c3ccccc3)o2)cc1	2.33
Cc1ccc(O)cc1Nc1ccnc2cc(-c3ccccn3)ccc12	-4
COc1cc2ncn(-c3cc(OCc4ccccc4C(F)(F)F)c(C(=O)N(C)C)s3)c2cc1OC	1.47
COc1ccc(-c2nn3ncccc3c2-c2ccnc(Nc3ccc4c(c3)OCCO4)n2)cc1	-1.85
COc1cccc(-n2ncc3c(N/N=C/c4ccc(F)cc4)ncnc32)c1	-1.74
COc1cc(Nc2nccc(Nc3ccc4c(C)n[nH]c4c3)n2)cc(OC)c1OC	33.3
COc1ccc(-c2cc3c(N)ncnc3o2)cc1	3.74
Nc1ncc(-c2cccc(S(N)(=O)=O)c2)c2scc(-c3ccc(F)c(Cl)c3)c12	-2.5
COC(=O)c1sc(-n2cnc3cc(OC)c(OC)cc32)cc1OCc1ccccc1C(F)(F)F	-3.12

Structure (SMILES)	inhibition [%]
Clc1ccc(-c2nn3ncccc3c2-c2ccnc(Nc3ccccc3)n2)cc1	-0.64
CC(=O)NCc1cccc(C#Cc2cncnc2Nc2ccc(OCc3cccc(F)c3)c(Cl)c2)c1	2.95
COc1cc2c(cc1Nc1nc(Nc3ccsc3C(N)=O)c3cc[nH]c3n1)N(C(=O)CN(C)C)CCC2(C)C	-1.34
Cc1cccc(Nc2ncc(-c3ccccc3)o2)c1	-4.11
CCn1c(-c2nonc2N)nc2cnc(Oc3cccc(NC(=O)c4ccc(N(C)C)cc4)c3)cc21	-0.04
COc1ccc(-c2oc3ncnc(N)c3c2-c2ccc(NC(=O)Nc3cc(C(F)(F)F)ccc3F)cc2)cc1	0.14
COc1cc(/C=N/Nc2ncnc3[nH]ncc23)ccc1O	4.1
Fc1cccc(COc2ccc(Nc3ncnc4sc(-c5ccco5)cc34)cc2Cl)c1	-1.9
CN1CCC(n2cnc(-c3ccc(F)cc3)c2-c2ccnc(Nc3ccccc3)n2)CC1	0.82
CNC(=O)c1cccc(C#Cc2cncnc2Nc2ccc(OCc3cccc(F)c3)c(Cl)c2)c1	0.07
CCOc1ccc2c(-c3ccnc(Nc4cccc(C(F)(F)F)c4)n3)cnn2n1	0
CCN1CCC(CC(=O)Nc2n[nH]c3nnc(-c4cccc(F)c4F)cc23)CC1	2.26
FC(F)(F)c1cccc(-c2nn3ncccc3c2-c2ccnc(Nc3ccc4c(c3)OCCO4)n2)c1	-3.08
CN(C)CCOc1ccc(-c2nc(-c3ccncc3)c(-c3ccc4c(c3)CC/C4=N\O)[nH]2)cc1	-5.49
Cc1cccc2c1NC(=O)/C2=N\Nc1ccc(S(N)(=O)=O)cc1	-0.5
COc1cccc(-c2c[nH]c3c(N/N=C/c4ccncc4)ncnc23)c1	10.5
COc1ccc(-c2cc(-c3c[nH]nc3-c3ccccn3)ccn2)cc1	-4.16
